In PubChem BioAssay:

Assay: P. aeruginosa biofilm formation inhibitors, primary screen, strain PAO1, LB-PBS medium, absorbance 600 nm (AID 1176); further: test concentration not given here
Conditions: P. aeruginosa PAO1 growth/biofilm, A600, 12 h; higher = more signal; call rule not given here

z-score, inactive:
COc1cc(NN2C(C(O)c3ccco3)C=CC3C(=O)N(c4ccccc4)C(=O)C32)cc(OC)c1OC (stereo not given) 0.711
COCCCNC(=O)[C@@]1(C)c2ccccc2C(=O)N(C(C)C)[C@H]1c1ccc(CO)cc1 0.208
COc1cc2c(cc1OC)CN(C(=O)[C@@H]1[C@H]3C(=O)O[C@H](c4ccccc4)[C@H](c4ccccc4)N3[C@H](c3ccc(O)cc3)[C@@]13C(=O)Nc1ccccc13)CC2 0.614
O=C(NC1CC1)[C@@H]1c2ccccc2C(=O)N(Cc2ccccc2Cl)[C@H]1c1ccc(CO)cc1 0.994
O=C1c2ccccc2[C@](Cc2ccccc2I)(C(=O)NCC(F)(F)F)[C@H](c2ccc(CO)cc2)N1Cc1ccccc1Cl 0.723
Cc1ccc(S[C@]2(C(=O)O)CC(=O)N(C(C)C)[C@@H]2c2ccc(CO)cc2I)cc1 0.953
COc1ccc(C#Cc2ccc3c(c2)[C@]2(C(=O)N3)[C@H](C(=O)NC[C@H](O)c3ccccc3)[C@H]3C(=O)O[C@H](c4ccccc4)[C@H](c4ccccc4)N3[C@@H]2c2ccc(O)cc2)cc1 0.971
COC(=O)[C@@]1(Cc2ccc(F)cc2)[C@H]2c3cc(C(=O)N4CCCC4)n(Cc4ccc(S(C)(=O)=O)cc4)c3C[C@H]2CN1C(=O)c1ccccc1 1.09
O=C1C2C=CC(C(O)c3cccc4ccccc34)N(Nc3ccccc3F)C2C(=O)N1c1ccccc1 (stereo not given) 1.11
CCCC[C@@H]1C[C@H]1[C@@H](NC(=O)c1ccco1)c1ccccc1C(F)(F)F -0.0298
CC(C)NC(=O)[C@@]1(c2ccc([N+](=O)[O-])cc2)CC(=O)N(C2CCCCC2)[C@@H]1c1ccc(CO)cc1I -0.0469
C=CCOC(=O)[C@H]1[C@@H]2C(=O)O[C@@H](c3ccccc3)[C@@H](c3ccccc3)N2[C@@H](c2ccc(OCCOC(=O)[C@H]3C[C@H]4C(=O)N[C@@H](CCCCNC(C)=O)C(=O)N4[C@H]3c3ccc(O)cc3)cc2)[C@]12C(=O)Nc1ccc(I)cc12 1.14
Cc1ccc(S[C@]2(C(=O)NC3CC3)CC(=O)N(Cc3ccccc3)[C@@H]2c2ccc(CO)cc2I)cc1 0.751
CC1CC/C=C\[C@H]2OC34C=CCN(C(C)(C)C)C(=O)[C@H]3N(CCO)C(=O)[C@@H]4C2C(=O)O1 (stereo not given in full) 0.22
C=CCC(OC(C)=O)[C@@H]1[C@@H](N(Cc2ccc(-c3ccccc3)cc2)C(=O)Cc2ccc(OC)cc2)c2cc(OCCCO)ccc2N1C(=O)Cc1ccc2ccccc2c1 (stereo not given in full) 0.562
COC(=O)C(CC#Cc1ccc2c(c1)[C@]1(C(=O)N2)[C@H](C(=O)Nc2nc3ccccc3s2)[C@H]2C(=O)O[C@H](c3ccccc3)[C@H](c3ccccc3)N2[C@@H]1c1ccc(O)cc1)C(=O)OC 1.23
O=C1C[C@@](C(=O)NCCN2CCOCC2)(c2ccc([N+](=O)[O-])cc2)[C@@H](c2ccc(CO)cc2I)N1CC12CC3CC(CC(C3)C1)C2 0.941
CCCCCN1CC=CC23O[C@@H]4C=CCCOC(=O)C4[C@H]2C(=O)N(CCCCCO)[C@@H]3C1=O (stereo not given in full) -0.304
COCCCNC(=O)[C@@H]1c2ccccc2C(=O)N(Cc2ccccc2Cl)[C@H]1c1ccc(CO)cc1 0.692
C=C(CCCC)/C(=C/C[C@@H](OC(C)=O)c1ccc(OCCO)cc1)c1cnc2ccccc2c1 0.825
COc1ccc(CCNC(=O)[C@@]2(Sc3ccc(C)cc3)CC(=O)N(C(C)C)[C@@H]2c2ccc(CO)cc2I)cc1 0.196
CCCC[C@@H]1C[C@H]1[C@@H](NC(=O)c1cccs1)c1ccc(-c2ccccc2)cc1 1.03
CN(C)CCCCCCNC(=O)[C@H]1C[C@H]2C(=O)N[C@@H](CCCCN)C(=O)N2[C@H]1c1cccc(OCCO)c1 0.0346
C=C(C)[C@@H]1CC=C(C(O)C2C=CC3C(=O)N(c4ccccc4)C(=O)C3N2Nc2ccccc2)CC1 (stereo not given in full) 1.6
COCCOC(=O)N1C(=O)[C@@]2(c3cc(C#CCC(C(=O)OC)C(=O)OC)ccc31)[C@H](c1ccccc1OCCO)N1[C@H](c3ccccc3)[C@H](c3ccccc3)OC(=O)[C@H]1[C@@H]2C(=O)NC[C@H](O)c1ccccc1 2.23
